# Results: PubChem BioAssay (NCATS)
# Values joined by “and” are separate entries in the source; they are usually repeats but may differ in a detail not shown here. Equal entries are not always repeated. Results filed as inconclusive are left out. Entries that show only a call come without a potency. Active and inactive are the calls of the source. Unless noted, calls come from the whole dose curve; as a rule, active = well fitted curve in the direction sought with a large enough effect; inconclusive = small, poorly fitted or top-dose-only effect, or another doubt; inactive = no such curve, though single readings can be large; an effect the other way counts as inactive or inconclusive.
# What was measured:
# [1] = P-glycoprotein substrates identified in KB-3-1 adenocarcinoma cell line, qHTS therapeutic library screen (AID 1346986); note: nearly all actives have a fitted effect of over 60% in size
# Summary of the method: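 Cells seeded 500/well in DMEM/10% FCS; compounds pinned in dose-response; 72 h incubation; CellTiter-Glo added, 5 min, luminescence. KB-8-5-11 run ±tariquidar to test reversal of P-gp resistance.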
# [2] = qHTS of pediatric cancer cell lines to identify multiple opportunities for drug repurposing: Primary screen for TC32 cells (AID 1347089); note: nearly all actives have a fitted effect of over 60% in size; note: potency is the fitted concentration of half-maximal effect
# Summary of the method: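 In the primary qHTS, MIPE compounds were tested at 11 concentrations (0.78 nM to 46 µM) and NPC compounds at 8 (0.59 nM to 46 µM) on TC32 cells for 48 h. CellTiter-Glo luminescence gave viability.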
# [3] = qHTS of pediatric cancer cell lines to identify multiple opportunities for drug repurposing: Primary screen for SJ-GBM2 cells (AID 1347091); note: potency is the fitted concentration of half-maximal effect
# Summary of the method: (§1)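 Cell viability, CellTiter-Glo luminescence; 500-1,000 cells/well, 8- or 11-point titration, 48 h compound exposure at 37 degrees C, 5% CO2. Controls: DMSO neutral, bortezomib 2.3 µM final as positive.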
# [4] = qHTS of pediatric cancer cell lines to identify multiple opportunities for drug repurposing: Primary screen for A673 cells (AID 1347092); note: nearly all actives have a fitted effect of over 45% in size; note: potency is the fitted concentration of half-maximal effect
# Summary of the method: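 48 h compound exposure, A673, 500-1,000 cells/well, 37 degrees C/5% CO2. MIPE: 11-point, 0.78 nM-46 µM; NPC: 8-point, 0.59 nM-46 µM (final). Readout CellTiter-Glo luminescence after 15 min RT.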
# [5] = qHTS of pediatric cancer cell lines to identify multiple opportunities for drug repurposing: Primary screen for SK-N-MC cells (AID 1347093); note: potency is the fitted concentration of half-maximal effect
# Summary of the method: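 Metabolically active cells were quantified by ATP-dependent luminescence (CellTiter-Glo, 15 min at room temperature) following 48 h treatment. Cells had been plated at 500-1,000 per well and settled for 5 h beforehand.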
# [6] = qHTS of pediatric cancer cell lines to identify multiple opportunities for drug repurposing: Primary screen for NB-EBc1 cells (AID 1347095); note: potency is the fitted concentration of half-maximal effect
# Summary of the method: (§2)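 Quantitative HTS format: each compound titrated (MIPE 11 points from 0.78 nM, NPC 8 points from 0.59 nM) onto cells plated 5 hours earlier. After 48 h at 37 degrees C, CellTiter-Glo luminescence was recorded.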
# [7] = qHTS of pediatric cancer cell lines to identify multiple opportunities for drug repurposing: Primary screen for Saos-2 cells (AID 1347097); note: nearly all actives have a fitted effect of over 40% in size; note: potency is the fitted concentration of half-maximal effect
# Summary of the method: as §2
# [8] = qHTS of pediatric cancer cell lines to identify multiple opportunities for drug repurposing: Primary screen for SK-N-SH cells (AID 1347098); note: nearly all actives have a fitted effect of over 65% in size; note: potency is the fitted concentration of half-maximal effect
# Summary of the method: (§3)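 Cells (500-1,000/well) rested 5 h, then received compounds for 48 h; metabolically active cells were measured by CellTiter-Glo luminescence. Final concentrations spanned up to 46 µM (MIPE, 11-point) or 0.59 nM-46 µM (NPC, 8-point) in primary screens, 11-point in follow-ups.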
# [9] = NS1 protein of Zika virus - qHTS assay to identify small molecule inhibitors in human HEK 293 cells (AID 1347053); note: nearly all actives have a fitted effect of over 55% in size; note: potency is the fitted concentration of half-maximal effect
# Summary of the method: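 HEK 293 cells pretreated with compound for 1 h, then infected with ZIKV MR766 (MOI 0.5) for 24 h at 37 C. NS1 detected by TR-FRET with two anti-NS1 antibodies; normalized to uninfected (0%) and infected (100%) wells.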
# [10] = qHTS of pediatric cancer cell lines to identify multiple opportunities for drug repurposing: Primary screen for DAOY cells (AID 1347090); note: nearly all actives have a fitted effect of over 55% in size; note: potency is the fitted concentration of half-maximal effect
# Summary of the method: as §1
# [11] = qHTS of pediatric cancer cell lines to identify multiple opportunities for drug repurposing: Primary screen for BT-37 cells (AID 1347094); note: potency is the fitted concentration of half-maximal effect
# Summary of the method: as §2
# [12] = P-glycoprotein substrates identified in KB-8-5-11 adenocarcinoma cell line, qHTS therapeutic library screen (AID 1346987); note: nearly all actives have a fitted effect of over 65% in size; note: potency is the fitted concentration of half-maximal effect
# Summary of the method: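 KB-8-5-11, a colchicine-selected P-gp-overexpressing KB-3-1 subline, was grown without colchicine for the assay. Cells were seeded at 500 cells/well, dosed in concentration-response and incubated 72 h at 37 degree C, 5% CO2. Viability was read by CellTiter-Glo luminescence.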
# [13] = qHTS of pediatric cancer cell lines to identify multiple opportunities for drug repurposing: Primary screen for U-2 OS cells (AID 1347096); note: nearly all actives have a fitted effect of over 50% in size; note: potency is the fitted concentration of half-maximal effect
# Summary of the method: as §3
# [14] = Natriuretic polypeptide receptor (hNpr1) antagonism - Pilot counterscreen GloSensor control cell line (AID 1347045; calls by dose curve; note: series mostly up to about 38 µM)
# Summary of the method: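 HEK293 cGMP GloSensor cells preloaded 2 h with 2% GloSensor reagent, then compound 30 min before baseline luminescence read. Stimulated with 50 uM sodium nitroprusside, 20 min at room temperature, then read again; counterscreen for Npr1 antagonism.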
# [15] = biological target: Atrial natriuretic peptide receptor 1 (Homo sapiens) (UniProt P16066); assay: Natriuretic polypeptide receptor (hNpr1) antagonism - Pilot screen (AID 1347049; calls by dose curve;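 note: agonist-evoked cGMP luminescence read 20 min after hNppA addition; series mostly up to about 58 µM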)
# Summary of the method: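 Readout is cGMP-driven firefly luciferase luminescence in HEK293 cells carrying hNpr1 and a PDE5-domain GloSensor, read before and 20 min after 0.1 nM hNppA stimulation. Cells had 2% substrate reagent for 2 h and test compound for 30 min.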
# [16] = biological target: Atrial natriuretic peptide receptor 2 (Homo sapiens) (UniProt P20594); assay: Natriuretic polypeptide receptor (hNpr2) antagonism - Pilot subtype selectivity assay (AID 1347050; calls by dose curve)
# Summary of the method: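 Pilot selectivity screen against hNpr2: HEK293 cGMP-sensor cells are treated with LOPAC1280 compounds, then with hNppC peptide at 1 nM final. The cGMP-driven luminescence change over 20 min at room temperature is the read-out.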
# [17] = biological target: Parathyroid hormone/parathyroid hormone-related peptide receptor (Homo sapiens) (UniProt Q03431); assay: qHTS for PTHR1 Agonists: Optimization Screen against the NCGC LOPAC library (AID 1347079);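 note: GloSensor cAMP luminescence in HEK-293 GP2 cells expressing human PTHR1 with IBMX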
# Summary of the method: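 Agonist readout: GloSensor cAMP luminescence, read after 15 min at room temperature. HEK-293-derived GP2 line carries PTHR1; compounds tested as a titration for 1 hr at 37C in presence of IBMX. M-PTH (1-15) served as control.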
# Sequence of Atrial natriuretic peptide receptor 2 (Homo sapiens) (P20594 whole entry, looked up): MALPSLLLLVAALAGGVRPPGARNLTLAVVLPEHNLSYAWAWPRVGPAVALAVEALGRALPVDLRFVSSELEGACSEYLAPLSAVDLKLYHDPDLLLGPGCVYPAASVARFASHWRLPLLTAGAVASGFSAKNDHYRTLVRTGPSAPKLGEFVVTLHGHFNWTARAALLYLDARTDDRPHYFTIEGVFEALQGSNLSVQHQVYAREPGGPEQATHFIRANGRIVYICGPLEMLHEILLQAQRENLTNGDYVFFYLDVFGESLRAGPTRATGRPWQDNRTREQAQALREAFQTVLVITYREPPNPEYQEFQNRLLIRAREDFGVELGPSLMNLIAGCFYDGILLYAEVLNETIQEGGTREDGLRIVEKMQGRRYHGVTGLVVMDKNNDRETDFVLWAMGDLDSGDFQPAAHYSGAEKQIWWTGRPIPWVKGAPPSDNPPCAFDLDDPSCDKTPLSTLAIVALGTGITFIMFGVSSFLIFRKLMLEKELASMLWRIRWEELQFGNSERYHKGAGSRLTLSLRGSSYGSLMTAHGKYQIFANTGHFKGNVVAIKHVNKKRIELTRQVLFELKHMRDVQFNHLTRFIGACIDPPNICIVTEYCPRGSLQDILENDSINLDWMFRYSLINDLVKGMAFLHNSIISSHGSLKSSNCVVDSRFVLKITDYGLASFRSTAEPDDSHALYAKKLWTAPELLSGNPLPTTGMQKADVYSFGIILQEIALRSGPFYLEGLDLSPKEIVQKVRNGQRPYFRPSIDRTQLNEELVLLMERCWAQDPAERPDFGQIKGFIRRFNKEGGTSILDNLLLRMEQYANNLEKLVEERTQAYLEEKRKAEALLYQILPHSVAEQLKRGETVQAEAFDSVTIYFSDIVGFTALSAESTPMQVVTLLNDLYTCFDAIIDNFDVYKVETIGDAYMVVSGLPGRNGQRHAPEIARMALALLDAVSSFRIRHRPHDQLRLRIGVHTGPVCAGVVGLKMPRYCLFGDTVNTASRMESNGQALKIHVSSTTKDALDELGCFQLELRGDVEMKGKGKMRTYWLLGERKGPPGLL
# Sequence of Parathyroid hormone/parathyroid hormone-related peptide receptor (Homo sapiens) (Q03431 whole entry, looked up): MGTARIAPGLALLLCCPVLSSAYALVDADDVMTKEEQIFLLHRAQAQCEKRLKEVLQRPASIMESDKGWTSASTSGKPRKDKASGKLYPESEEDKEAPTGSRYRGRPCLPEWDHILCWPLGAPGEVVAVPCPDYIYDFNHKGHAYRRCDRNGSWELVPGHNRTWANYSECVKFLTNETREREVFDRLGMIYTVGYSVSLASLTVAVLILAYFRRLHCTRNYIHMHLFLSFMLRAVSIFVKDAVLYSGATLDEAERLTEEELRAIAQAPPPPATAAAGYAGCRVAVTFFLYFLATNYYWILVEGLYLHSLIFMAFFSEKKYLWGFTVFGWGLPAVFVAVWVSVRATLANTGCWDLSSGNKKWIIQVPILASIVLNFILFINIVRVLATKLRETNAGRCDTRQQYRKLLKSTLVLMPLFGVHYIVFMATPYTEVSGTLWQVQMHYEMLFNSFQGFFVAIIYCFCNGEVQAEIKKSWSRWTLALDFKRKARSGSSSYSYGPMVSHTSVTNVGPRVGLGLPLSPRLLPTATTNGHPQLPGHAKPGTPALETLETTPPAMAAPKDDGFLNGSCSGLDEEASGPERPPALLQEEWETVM
# Sequence of Atrial natriuretic peptide receptor 1 (Homo sapiens) (P16066 whole entry, looked up): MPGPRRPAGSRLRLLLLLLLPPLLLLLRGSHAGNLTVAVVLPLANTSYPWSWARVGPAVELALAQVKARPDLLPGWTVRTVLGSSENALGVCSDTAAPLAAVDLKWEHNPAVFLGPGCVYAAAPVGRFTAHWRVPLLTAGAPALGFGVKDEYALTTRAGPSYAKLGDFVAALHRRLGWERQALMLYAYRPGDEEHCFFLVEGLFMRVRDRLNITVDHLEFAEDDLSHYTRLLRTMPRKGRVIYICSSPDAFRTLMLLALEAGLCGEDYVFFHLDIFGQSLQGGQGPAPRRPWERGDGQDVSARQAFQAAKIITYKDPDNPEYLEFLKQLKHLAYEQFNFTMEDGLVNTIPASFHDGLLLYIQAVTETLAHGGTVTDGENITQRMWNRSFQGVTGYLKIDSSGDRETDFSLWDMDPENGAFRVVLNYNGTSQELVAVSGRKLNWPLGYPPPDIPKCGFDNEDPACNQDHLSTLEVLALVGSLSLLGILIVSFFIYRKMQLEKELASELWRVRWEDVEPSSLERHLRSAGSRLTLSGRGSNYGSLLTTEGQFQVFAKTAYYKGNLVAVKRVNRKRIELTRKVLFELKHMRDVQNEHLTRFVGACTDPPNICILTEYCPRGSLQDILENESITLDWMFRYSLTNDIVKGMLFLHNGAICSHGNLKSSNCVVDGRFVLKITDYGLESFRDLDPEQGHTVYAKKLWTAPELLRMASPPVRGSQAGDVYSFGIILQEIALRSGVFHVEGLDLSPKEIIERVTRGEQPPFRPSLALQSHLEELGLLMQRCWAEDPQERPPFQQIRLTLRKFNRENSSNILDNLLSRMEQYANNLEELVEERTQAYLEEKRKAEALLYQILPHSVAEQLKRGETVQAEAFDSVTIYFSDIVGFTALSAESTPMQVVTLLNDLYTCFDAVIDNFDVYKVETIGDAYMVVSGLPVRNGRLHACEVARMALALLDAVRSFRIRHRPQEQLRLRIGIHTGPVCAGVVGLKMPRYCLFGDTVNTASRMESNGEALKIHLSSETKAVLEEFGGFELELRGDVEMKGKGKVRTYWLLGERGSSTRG
Structure (SMILES),Potency [1],Potency [2],Potency [3],Potency [4],Potency [5],Potency [6],Potency [7],Potency [8],Potency [9],Potency [10],Potency [11],Potency [12],Potency [13],outcome [14],outcome [15],outcome [16],outcome [17]
COc1ccc(Cn2ccc3ccc(C(=O)NO)cc32)cc1,inactive,inactive,inactive,14.8 µM (active),5.9 µM (active),8.33 µM (active),inactive,21.5 µM (active),–,–,–,–,–,–,–,–,–
O=c1cc(-c2ccc(O)c(O)c2)oc2cc(O)cc(O)c12,inactive,inactive,–,–,–,inactive,inactive,–,inactive,inactive,inactive,–,–,–,–,–,–
O=C(O)CCNc1cc(N2CCc3ccccc3CC2)nc(-c2ccccn2)n1,inactive,–,inactive,18.7 µM (active),23.5 µM (active),23.5 µM (active),–,–,–,–,–,inactive,–,–,–,–,–
Nc1ncnc2c1ncn2[C@@H]1O[C@H](CO)[C@@H](O)[C@@H]1O,inactive,–,2.35 µM (active),0.935 µM (active),0.833 µM (active),3.32 µM (active),2.96 µM (active),–,–,4.69 µM (active),5.44 µM (active),inactive,14.8 µM (active),–,–,–,–
CN1C(=O)C(Cc2c[nH]c3ccccc23)NC1=S (stereo unspecified),inactive,inactive,inactive,inactive,inactive,inactive,inactive,inactive,–,inactive,inactive,inactive,inactive,–,–,–,–
COc1ccc2ccc(=O)oc2c1CC=C(C)C,inactive,inactive,inactive,–,9.35 µM (active),–,18.7 µM (active),–,–,–,–,inactive,–,–,–,–,–
CCN1C[C@H](C)n2c(c(O)c3c(=O)n(Cc4ccc(F)c(Cl)c4)nc(C(=O)NC)c32)C1=O,inactive,inactive,inactive,inactive,inactive,inactive,inactive,–,–,inactive,inactive,–,inactive,–,–,–,–
C[C@H]1O[C@@H](n2cc(F)c(=O)[nH]c2=O)[C@H](O)[C@H]1O,–,–,inactive,–,–,4.69 µM (active),inactive,–,inactive,inactive,–,18.7 µM (active),inactive,inactive,inactive,inactive,inactive
CCC(=O)NCC[C@@H]1CCc2ccc3c(c21)CCO3,–,inactive,inactive,–,inactive,inactive,–,inactive,inactive,inactive,inactive,inactive,inactive,–,–,–,–
CN1CCN2c3ncccc3Cc3ccccc3C2C1 (stereo unspecified),–,inactive,inactive,inactive,inactive,inactive,–,–,inactive,inactive,inactive,inactive,inactive,–,–,–,–
NS(=O)(=O)c1cc(Cl)c(Cl)c(S(N)(=O)=O)c1,–,inactive,inactive,inactive,inactive,inactive,inactive,–,inactive,inactive,inactive,inactive,inactive,–,–,–,–
CCOC(=O)N1c2ccc(C(F)(F)F)cc2[C@@H](N(Cc2cc(C(F)(F)F)cc(C(F)(F)F)c2)C(=O)OC)C[C@H]1CC,–,inactive,inactive,inactive,–,inactive,–,–,inactive,inactive,–,inactive,–,–,–,–,–
O=C(O)C1=CC(O)C(O)[C@H](O)C1 (stereo partly specified),–,inactive,inactive,inactive,inactive,inactive,inactive,inactive,inactive,inactive,inactive,inactive,inactive,–,–,–,–
Nc1ccc(-c2ccc3ncc4ccc(=O)n(-c5cccc(C(F)(F)F)c5)c4c3c2)cn1,–,0.0104 µM (active),0.003 µM (active),–,0.0001 µM (active),0.0118 µM (active),0.148 µM (active),–,0.0418 µM (active),0.0074 µM (active),0.0109 µM (active),1 nM (active) and 36.6 nM (active),–,–,–,–,–
CC(C)C[C@@H](N)[C@H](O)C(=O)N[C@H](C(=O)N[C@H](C(=O)N[C@@H](CC(=O)O)C(=O)O)C(C)C)C(C)C,–,inactive,inactive,–,–,inactive,inactive,24.1 µM (active),inactive,inactive,inactive,inactive,inactive,–,–,–,–
N#CC(c1ccc(Cl)cc1)c1c(Cl)cc(-n2ncc(=O)[nH]c2=O)cc1Cl (stereo unspecified),–,inactive,23.5 µM (active),11.8 µM (active),9.35 µM (active),8.33 µM (active),9.35 µM (active),–,inactive,9.35 µM (active),–,inactive,–,–,–,–,–
COc1cc(F)c(C(C)C)cc1-c1ccc(C(F)(F)F)cc1CN1C(=O)O[C@H](c2cc(C(F)(F)F)cc(C(F)(F)F)c2)[C@@H]1C,–,inactive,–,inactive,inactive,14.8 µM (active),inactive,–,inactive,inactive,–,inactive,inactive,–,–,–,–
N#Cc1c(N(CC(=O)O)CC(=O)O)sc(C(=O)O)c1CC(=O)O,–,inactive,inactive,inactive,inactive,inactive,inactive,inactive,inactive,inactive,inactive,inactive,–,–,–,–,–
O=C(O)c1nc(=O)[nH]c(=O)[nH]1,–,inactive,–,inactive,inactive,inactive,inactive,–,inactive,inactive,inactive,inactive,inactive,–,–,–,–
CCCC1OC2C[C@@H]3[C@H]4CCC5=CC(=O)C=C[C@]5(C)[C@H]4C(O)C[C@]3(C)[C@]2(C(=O)CO)O1 (stereo partly specified),–,inactive,–,inactive,20.9 µM (active),–,–,–,inactive,inactive,–,inactive,–,–,–,–,–
COC(=O)N1CCN(Cc2cccc(NC(=O)Nc3ccc(C)nc3)c2F)CC1,–,inactive,inactive,inactive,inactive,inactive,inactive,inactive,inactive,inactive,inactive,inactive,inactive,–,–,–,–
COc1ccc(-c2oc3c(CC=C(C)C)c(O)cc(O)c3c(=O)c2O)cc1,–,inactive,–,18.7 µM (active),9.35 µM (active),18.7 µM (active),23.5 µM (active),–,inactive,23.5 µM (active),inactive,inactive,–,–,–,–,–
O=C(CC12CC3CC(CC(C3)C1)C2)Nc1cccc2nc(NCCNCCO)ccc12,–,inactive,–,18.7 µM (active),1.87 µM (active),–,–,24.1 µM (active),inactive,9.35 µM (active),inactive,inactive,–,–,–,–,–
CNC(=O)[C@H](CC1=CN=C2C=CCC=C12)NC(=O)[C@@H](CC(=O)NO)CC(C)C,–,inactive,inactive,0.0469 µM (active),0.0059 µM (active),–,–,1.21 µM (active),inactive,0.0296 µM (active),0.685 µM (active),inactive,inactive,–,–,–,–
CN1CC(=O)NC1=NC(=O)Nc1cccc(Cl)c1,–,inactive,inactive,inactive,–,20.9 µM (active),–,–,inactive,inactive,inactive,inactive,inactive,–,–,–,–
CC[C@H](C)C(=O)O[C@H]1C[C@H](O)C=C2C=C[C@H](C)[C@H](CC[C@@H](O)C[C@@H](O)CC(=O)O)[C@H]21,–,inactive,inactive,inactive,inactive,inactive,–,inactive,inactive,inactive,inactive,inactive,inactive,–,–,–,–
Cc1ccc(NC(=O)c2cccc(N(C)C)c2)cc1NC(=O)c1ccc(O)cc1,–,13.1 µM (active),–,0.148 µM (active),0.187 µM (active),11.8 µM (active),–,–,inactive,inactive,3.85 µM (active),inactive,–,–,–,–,–
